# Source: the supplement of paper PMC10941209
# System: HFF
# Assay: cell viability relative to DMSO control; higher = less cytotoxic
# Conditions: 1 µM; 72 h
# Description: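 Single-dose cytotoxicity screen of the MMV Pandemic Response Box at 1 uM on human foreskin fibroblasts (HFF), 72 h at 37 C. Viability measured by MTT (OD 550 nm) and normalised to the DMSO control (% survival).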
row,Structure (SMILES),cell viability [%]
1,CC(C)(C)NC(=O)[C@@H]1C[C@@H]2CCCC[C@@H]2CN1C[C@@H](O)[C@H](Cc1ccccc1)NC(=O)[C@H](CC(N)=O)NC(=O)c1ccc2ccccc2n1,78.9
2,CC(C)(C)c1ccc(OCCn2nc(C(=O)O)c3ccccc3c2=O)cc1,70
3,Cc1oncc1C(=O)Nc1ccc(C(F)(F)F)cc1,65.7
4,O=C(c1cc(O)nc2ccccc12)N1CCN(c2ccccc2)CC1,67
5,CN(Cc1ccc(C(C)(C)C)cc1)Cc1cccc2ccccc12,62.8
6,COc1cc(Cc2cnc(N)nc2N)c2c(c1OC)OC(C1CC1)C=C2 (stereo not given),74.3
7,O=C(CCc1ccc2c(c1)OCO2)NCc1ccc(-c2ccccc2F)cc1,65.7
8,CC(C)=CCC/C(C)=C/CNCCNC1C2CC3CC(C2)CC1C3 (stereo not given),80.2
9,O=C1[C@H](CC[C@H](O)c2ccc(F)cc2)[C@@H](c2ccc(O)cc2)N1c1ccc(F)cc1,73
10,COc1cc(NC(=O)CN2C(=O)NC(c3ccccc3)(c3ccccc3)C2=O)cc(OC)c1,61
11,O=C1NC(=S)N/C1=C\c1cc(Br)cc(Br)c1O,72.6
12,CCN(CC)CCCC(C)Nc1ccnc2cc(Cl)ccc12 (stereo not given),66.4
13,C(=C\c1nc2ccccc2[nH]1)/c1ccc2c(c1)OCO2,63.4
14,CCN(CC)S(=O)(=O)c1ccc(Cl)c(C(=O)Nc2sc3c(c2C#N)CCCC3)c1,60.2
15,CCOC(=O)/C=C/[C@H](C[C@@H]1CCNC1=O)NC(=O)[C@@H](CC(=O)[C@@H](NC(=O)c1cc(C)on1)C(C)C)Cc1ccc(F)cc1,73.2
16,Nc1nc(Nc2ccc3nc(-c4ccc(F)cc4)cc(N)c3c2)cc(-c2ccccc2)n1,78.1
17,Cc1ncc([N+](=O)[O-])n1CC(C)O (stereo not given),68.8
18,O=C(NO)C1(CS(=O)(=O)c2ccc(Oc3ccc(Cl)cc3)cc2)CCOCC1,72.6
19,CN(C)CC(=O)Nc1ccc2[nH]c(=O)c3ccccc3c2c1,59.3
20,COC1CC2CCC(C)C(O)(O2)C(=O)C(=O)N2CCCCC2C(=O)OC(C(C)CC2CCC(OCCO)C(OC)C2)CC(=O)C(C)/C=C(\C)C(O)C(OC)C(=O)C(C)CC(C)/C=C/C=C/C=C/1C (stereo not given),60.8

row,Structure (SMILES),cell viability [%]
1,Oc1ccc2[nH]c(-c3ccccc3)nc2c1,69.2
2,CC[C@@]1(O)C(=O)OCc2c1cc1n(c2=O)Cc2cc3c(CN(C)C)c(O)ccc3nc2-1,50.1
3,O=C(NC(=O)N1CCCc2ccccc21)c1ccc(Cl)cc1Cl,70.2
4,c1cnc(NCc2ccc(CNc3ncccn3)cc2)nc1,67.2
5,O=C(O)c1sccc1S(=O)(=O)n1ccc2cc(Br)ccc21,65.1
6,CC(=O)N[C@H](C)C(=O)N[C@H](Cc1ccccc1)C(=O)O,61.1
7,Cc1cc(CCOc2c(C)cc(-c3nnn(C)n3)cc2C)on1,69.2
8,COc1ccc(-n2cnc3cc(NCc4ccco4)ccc32)cc1,52
9,C[C@H](NC(CC(=O)c1ccccc1C(F)(F)F)C(=O)O)c1ccccc1 (stereo not given in full),63.6
10,CC(C)Cn1c(=O)n(C)c(=O)c2c(-c3cncn3C)n(Cc3cccc4ccccc34)nc21,63.1
11,CC[C@H](CO)Nc1nc(NCc2ccccc2)c2ncn(C(C)C)c2n1,68.9
12,COc1ccc(C)cc1NC(=O)c1ccc(S(=O)(=O)N2CCCCC2)cc1,76.4
13,C=CCc1cc(Cc2cnc(N)nc2N)cc(OC)c1O,72.9
14,CNc1nc(=O)[nH]cc1F,68.4
15,COc1cc(NS(=O)(=O)c2ccc(C)cc2)c2ncccc2c1,72.5
16,O=C(c1ccccc1)N1CCN(c2ccccc2NC(=O)C(Cl)(Cl)Cl)CC1,65
17,CC(C)Oc1ccc(-n2cnc3cc(/C=C\c4ccc(C(C)(C)O)cc4)ccc32)cc1,64.2
18,Nc1nnc(-c2ccc(Cl)cc2)s1,62.7
19,COc1ccc(NC(=O)c2cc3ccccn3n2)cc1,62.2
20,C[C@H](Cn1cnc2c(N)ncnc21)OCP(=O)(O)O,58.1
